PubChem BioAssay (EPA / NIEHS)
“And” between values parts separate entries of the source, which are not always exact repeats. Equal values may be shown once. Results filed as inconclusive are left out. The source holds several records for some structures; these can differ, active in one and inactive in another. The source made the active and inactive calls. The calls were made as follows, unless noted: active = hit-call score of the fitted dose curve at least 0.9, where 1 is the maximum; inactive = score below 0.9.

Assays:
[1] = BSK_3C_TissueFactor: BioMAP Diversity Plus: 3C Assay for Tissue Factor Biomarker Activity (AID 2282997); conditions: BioMAP 3C HUVEC, tissue factor biomarker readout; actives raise or lower the signal
Method in brief: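 Human vascular primary cells (umbilical vein endothelium) received test chemical; Tissue Factor was determined by ELISA at 24 h, and both gain and loss of signal versus DMSO were fitted.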

[2] = read-out: Intercellular Adhesion Molecule 1 (ICAM1), ICAM1 (gene 3383); assay: BSK_3C_ICAM1: BioMAP Diversity Plus: 3C Assay for Intercellular Adhesion Molecule 1 (ICAM1) Biomarker Activity (AID 2283003); conditions: primary human endothelial cells (HUVEC); actives raise or lower the signal
Method in brief: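 HUVEC primary cells stimulated under 3C conditions; ICAM1 measured by ELISA 24 h after compound dosing. Curves fitted bidirectionally against the DMSO baseline. Overt cytotoxicity checked by SRB staining of parallel cultures.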

[3] = read-out: E-selectin (Homo sapiens) (UniProt P16581); assay: BSK_3C_Eselectin: BioMAP Diversity Plus: 3C Assay for Eselectin Biomarker Activity (AID 2283015); conditions: primary human endothelial cells (HUVEC); actives raise or lower the signal
Method in brief: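 HUVEC, 3C stimulation; compound exposure 24 h; E-selectin by ELISA; gain- or loss-of-signal fitted bidirectionally vs DMSO baseline.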

[4] = read-out: Human Leukocyte Antigen - DR isotype (HLADR), HLA-DRA (gene 3122); assay: BSK_3C_HLADR: BioMAP Diversity Plus: 3C Assay for Human Leukocyte Antigen - DR isotype (HLADR) Biomarker Activity (AID 2283019); conditions: primary human endothelial cells (HUVEC); actives raise or lower the signal
Method in brief: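 HUVEC, 3C stimulation, 24 h post-dose; HLA-DR by ELISA; bidirectional curve fit vs DMSO baseline; gain or loss of signal scored.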

[5] = read-out: Pselectin, SELP (gene 6403); assay: BSK_4H_Pselectin: BioMAP Diversity Plus: 4H Assay for Pselectin Biomarker Activity (AID 2283026); conditions: primary human endothelial cells (HUVEC); actives raise or lower the signal
Method in brief: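 Primary human umbilical vein endothelial cells were treated 24 h, and cell-surface P-selectin was then quantified by ELISA. Bidirectional fit versus DMSO; cytotoxicity checked in parallel cultures by SRB total-protein staining.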

[6] = read-out: Human Leukocyte Antigen - DR isotype (HLADR), HLA-DRA (gene 3122); assay: BSK_BE3C_HLADR: BioMAP Diversity Plus: BE3C Assay for Human Leukocyte Antigen - DR isotype (HLADR) Biomarker Activity (AID 2283032); conditions: primary human bronchial epithelial cells; actives raise or lower the signal
Method in brief: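 Human primary bronchial epithelial cells (BE3C system) exposed to compound for 24 hours; cell-surface HLA-DR measured by ELISA, fitted bidirectionally relative to DMSO. Total protein by SRB in parallel cultures tracked cytotoxicity.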

[7] = read-out: Interferon-gamma inducible Protein 10 (IP10), CXCL10 (gene 3627); assay: BSK_BE3C_IP10: BioMAP Diversity Plus: BE3C Assay for Interferon-gamma inducible Protein 10 (IP10) Biomarker Activity (AID 2283034); conditions: primary human bronchial epithelial cells; actives raise or lower the signal
Method in brief: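 Primary human bronchial epithelial cells, with IP-10 measured by ELISA 24 hours after chemical dosing. Bidirectional fit against DMSO; cytotoxicity checked by SRB total protein staining in parallel cultures.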

[8] = read-out: urokinase plasminogen activator (uPA), PLAU (gene 5328); assay: BSK_BE3C_uPA: BioMAP Diversity Plus: BE3C Assay for urokinase plasminogen activator (uPA) Biomarker Activity (AID 2283038); conditions: primary human bronchial epithelial cells; actives raise or lower the signal
Method in brief: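 ELISA read-out of uPA in human lung primary bronchial epithelial cultures, 24 h post-dosing. Gain or loss of signal fitted bidirectionally relative to DMSO baseline; cytotoxicity checked in parallel cultures via SRB total protein stain.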

[9] = read-out: Interleukin-6 (IL6), IL6 (gene 3569); assay: BSK_CASM3C_IL6: BioMAP Diversity Plus: CASM3C Assay for Interleukin-6 (IL6) Biomarker Activity for (AID 2283040); conditions: primary human coronary artery smooth muscle cells; actives raise or lower the signal
[10] = read-out: Tissue Factor, F3 (gene 2152); assay: BSK_CASM3C_TissueFactor: BioMAP Diversity Plus: CASM3C Assay for Tissue Factor Biomarker Activity (AID 2283052); conditions: primary human coronary artery smooth muscle cells; actives raise or lower the signal;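 also: cell surface tissue factor protein level read by ELISA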
[11] = read-out: Urokinase-type plasminogen activator receptor (uPAR), PLAUR (gene 5329); assay: BSK_CASM3C_uPAR: BioMAP Diversity Plus: CASM3C Assay for Urokinase-type plasminogen activator receptor (uPAR) Biomarker Activity (AID 2283054); conditions: primary human coronary artery smooth muscle cells; actives raise or lower the signal;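 also: cell-surface uPAR protein level quantified by ELISA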
[12] = read-out: Collagen III, COL3A1 (gene 1281); assay: BSK_hDFCGF_CollagenIII: BioMAP Diversity Plus: hDFCGF Assay for Collagen III Biomarker Activity (AID 2283056); conditions: primary human foreskin fibroblasts; actives raise or lower the signal
Method in brief: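 hDFCGF primary human dermal fibroblasts; 24 h chemical exposure; collagen III by ELISA; bidirectional curve fit vs DMSO baseline (gain or loss of signal).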

[13] = read-out: Epidermal growth factor receptor (EGFR), EGFR (gene 1956); assay: BSK_hDFCGF_EGFR: BioMAP Diversity Plus: hDFCGF Assay for Epidermal growth factor receptor (EGFR) Biomarker Activity (AID 2283057); conditions: primary human foreskin fibroblasts; actives raise or lower the signal
Method in brief: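 Primary human foreskin fibroblasts (hDFCGF system), sampled 24 h after dosing; EGFR quantified by ELISA. Bidirectional fit relative to DMSO baseline; SRB total-protein staining in parallel cultures for cytotoxicity.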

[14] = read-out: Vascular cell adhesion molecule 1 (VCAM1), VCAM1 (gene 7412); assay: BSK_hDFCGF_VCAM1: BioMAP Diversity Plus: hDFCGF Assay for Vascular cell adhesion molecule 1 (VCAM1) Biomarker Activity (AID 2283065); conditions: primary human foreskin fibroblasts; actives raise or lower the signal;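 as to AC50: VCAM-1 protein level quantified by ELISA after 24 h chemical exposure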
Method in brief: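 ELISA read-out of VCAM-1 on human skin fibroblasts, 24 h post-dose; gain or loss of signal fitted bidirectionally against DMSO baseline.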

[15] = read-out: Intercellular Adhesion Molecule 1 (ICAM1), ICAM1 (gene 3383); assay: BSK_KF3CT_ICAM1: BioMAP Diversity Plus: KF3CT Assay for Intercellular Adhesion Molecule 1 (ICAM1) Biomarker Activity (AID 2283067); conditions: primary human keratinocytes with fibroblasts; actives raise or lower the signal
Method in brief: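 ELISA readout of ICAM-1; KF3CT human skin co-culture (keratinocytes + foreskin fibroblasts), 24 h post-dose; gain/loss fit vs DMSO baseline.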

[16] = read-out: CD40, CD40 (gene 958); assay: BSK_LPS_CD40: BioMAP Diversity Plus: LPS Assay for CD40 Biomarker Activity (AID 2283076); conditions: primary human HUVEC with PBMC; actives raise or lower the signal
Method in brief: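 ELISA readout of CD40 in HUVEC/PBMC co-culture (BSK_LPS system), 24 h post-dosing; bidirectional curve fit, DMSO baseline; parallel SRB total-protein staining for cytotoxicity.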

[17] = read-out: E-selectin (Homo sapiens) (UniProt P16581); assay: BSK_LPS_Eselectin: BioMAP Diversity Plus: LPS Assay for Eselectin Biomarker Activity (AID 2283077); conditions: primary human HUVEC with PBMC; actives raise or lower the signal
Method in brief: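 ELISA readout of E-selectin, 24 h post-dose, HUVEC + PBMC co-culture (LPS system). Gain or loss of signal vs DMSO baseline, bidirectional fit.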

[18] = read-out: Monocyte Chemoattractant Protein-1 (MCP1), CCL2 (gene 6347); assay: BSK_LPS_MCP1: BioMAP Diversity Plus: LPS Assay for Monocyte Chemoattractant Protein-1 (MCP1) Biomarker Activity (AID 2283081); conditions: primary human HUVEC with PBMC; actives raise or lower the signal;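 as to AC50: secreted MCP-1 protein quantified by ELISA in culture supernatant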
Method in brief: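 ELISA read-out of MCP-1 after 24 h chemical dosing of a human umbilical vein endothelial cell/peripheral blood mononuclear cell co-culture stimulated with LPS. Gain or loss of signal fitted relative to DMSO controls.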

[19] = BSK_LPS_PGE2: BioMAP Diversity Plus: LPS Assay for Prostaglandin E2 (PGE2) Biomarker Activity (AID 2283082); conditions: primary human HUVEC with PBMC; actives raise or lower the signal;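 as to AC50: secreted prostaglandin E2 measured by ELISA in LPS-stimulated co-culture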
Method in brief: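 HUVEC plus human PBMC co-culture stimulated with LPS; secreted PGE2 quantified by ELISA 24 h after chemical dosing. Activity fitted bidirectionally against DMSO baseline; parallel SRB staining (0.1% SRB after 10% TCA fixation, 560 nm) flags overt cytotoxicity.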

[20] = target: human Peroxisome Proliferator-activated Receptor delta (PPARd), PPARD (gene 5467) (UniProt Q03181); assay: ATG_PPARd_TRANS: Attagene TRANS-FACTORIAL HepG2 Assay for human Peroxisome Proliferator-activated Receptor delta (PPARd) (AID 2283002; active = hit-call score of the fitted dose curve at least 0.9, where 1 is the maximum)
Chain of human Peroxisome Proliferator-activated Receptor delta (PPARd), PPARD (gene 5467) (Q03181 whole entry, looked up, the tested form may be a part): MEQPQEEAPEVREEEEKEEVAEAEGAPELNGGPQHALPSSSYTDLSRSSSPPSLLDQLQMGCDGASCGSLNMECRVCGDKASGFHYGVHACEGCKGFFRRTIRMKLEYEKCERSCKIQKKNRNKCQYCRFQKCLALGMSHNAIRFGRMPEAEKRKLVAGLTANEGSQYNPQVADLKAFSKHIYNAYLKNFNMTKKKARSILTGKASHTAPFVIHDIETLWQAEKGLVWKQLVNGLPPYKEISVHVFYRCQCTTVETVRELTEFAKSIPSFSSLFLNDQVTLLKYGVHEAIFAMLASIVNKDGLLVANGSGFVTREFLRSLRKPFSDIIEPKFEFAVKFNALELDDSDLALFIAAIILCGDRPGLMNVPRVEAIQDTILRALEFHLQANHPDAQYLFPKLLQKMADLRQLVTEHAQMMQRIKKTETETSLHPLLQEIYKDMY
Method in brief: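 HepG2 cells transiently transfected with multiplexed GAL4-UAS reporter units and exogenous chimeric NR-Gal4 proteins; 24 h compound exposure. Reporter mRNA measured by RT-PCR, 6-FAM labelling, HpaI digestion and capillary electrophoresis; gain of signal versus DMSO.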

Measured: AC50

Chain of E-selectin (Homo sapiens) (P16581 whole entry, looked up): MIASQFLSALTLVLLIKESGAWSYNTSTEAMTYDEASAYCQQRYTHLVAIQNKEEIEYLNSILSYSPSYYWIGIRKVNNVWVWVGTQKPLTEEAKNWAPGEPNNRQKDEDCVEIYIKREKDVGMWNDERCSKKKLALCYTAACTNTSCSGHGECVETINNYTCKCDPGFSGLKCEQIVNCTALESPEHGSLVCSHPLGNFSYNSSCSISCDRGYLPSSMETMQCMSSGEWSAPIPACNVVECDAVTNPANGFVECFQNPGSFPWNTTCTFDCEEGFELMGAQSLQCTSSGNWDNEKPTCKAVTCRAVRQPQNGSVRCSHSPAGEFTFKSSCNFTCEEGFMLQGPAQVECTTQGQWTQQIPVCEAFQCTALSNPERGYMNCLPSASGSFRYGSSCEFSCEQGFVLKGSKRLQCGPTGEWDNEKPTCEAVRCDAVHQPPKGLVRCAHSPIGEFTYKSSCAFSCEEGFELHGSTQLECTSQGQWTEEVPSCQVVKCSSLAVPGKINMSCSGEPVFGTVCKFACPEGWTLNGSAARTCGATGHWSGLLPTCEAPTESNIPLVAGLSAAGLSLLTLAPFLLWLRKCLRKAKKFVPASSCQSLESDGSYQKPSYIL

OC(C(F)(F)F)(C(F)(F)F)C(O)(C(F)(F)F)C(F)(F)F
active: [1] 23.7 µM and 22.6 µM | [2] 40.6 µM | [3] 21.5 µM and 30 µM | [4] 29.4 µM and 26.4 µM | [5] 22.1 µM and 21.4 µM | [6] 48.2 µM and 45.4 µM | [7] 42.6 µM and 43.6 µM | [8] 28.8 µM and 32.2 µM | [9] 41.2 µM | [11] 19.3 µM and 22.6 µM | [12] 41.9 µM and 23.6 µM | [13] 5.95 µM | [14] 13.2 µM and 12.3 µM | [15] 48.3 µM | [16] 29.8 µM and 21.6 µM | [17] 24.4 µM and 51.9 µM | [18] 23.9 µM and 23.3 µM | [19] 7.65 µM and 6.88 µM
inactive: [2] | [9] | [10] | [13] | [15]

COC(=O)/C=C\C(=O)OC
active: [3] 13.6 µM | [6] 10.7 µM | [7] 20 µM
inactive: all other assays above

C=CN1CCCCCC1=O
inactive: [20]

COc1cc(CNC(=O)CCCC/C=C/C(C)C)ccc1O
inactive: [1] | [2] | [3] | [5] | [6] | [7] | [8] | [9] | [10] | [11] | [12] | [13] | [14] | [15] | [16] | [17] | [18]
active: [4] 20 µM and 9.23 µM | [14] 384 nM | [19] 4.62 µM and 2.9 µM

CCCCC(CC)COC(=O)C=Cc1ccc(OC)cc1 (stereo not drawn)
inactive: [2] | [6] | [7] | [8] | [9] | [10] | [11] | [13] | [14] | [15] | [16] | [17] | [18] | [19]
active: [1] 5.17 µM and 7.14 µM | [3] 27.5 µM and 11.4 µM | [4] 30.4 µM and 22.1 µM | [5] 33.3 µM and 38.7 µM | [10] 6.67 µM | [12] 9.77 µM and 7.79 µM | [16] 20 µM | [17] 13.2 µM | [18] 32.3 µM

c1ccc2c(c1)Oc1ccccc1S2
inactive: [20]

COc1ccccc1Oc1c(NS(=O)(=O)c2ccc(C(C)(C)C)cc2)nc(-c2ncccn2)nc1OCCO
active: [10] 1.97 µM and 5.36 µM | [12] 3.9 µM and 2.51 µM
not listed: [20]
inactive: all other assays above

[O-][n+]1ccc(Cl)cc1
inactive: [20]

Cc1cc(O)cc(C)c1Cl
inactive: [20]

C1CN(CCOCCN2CCOCC2)CCO1
not listed: [20]
inactive: all other assays above
